Laboratory results reported in PubChem BioAssay (Tox21).
Where “and” joins values, the source holds several entries; their conditions need not be identical. Equal values may be shown once. Records with an inconclusive call do not appear. Calls of active or inactive are those of the source. Unless noted, the call rests on the fitted dose curve; in most records, active means well fitted curve in the direction sought with a large enough effect in the repeat runs; inconclusive means weak or mixed curves; inactive means no such curve, though single readings can be large; an effect the other way counts as inactive or inconclusive.

Key:
[1] = qHTS assay to identify small molecule antagonists of the thyroid receptor (TR) signaling pathway (AID 743065); further: nearly all actives have a fitted effect of over 55% in size
In short: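 GH3.TRE-Luc rat pituitary cells (two TREs driving luciferase) were dosed with compound, then stimulated with 1 nM T3 (final) for 23.5 h at 37 C. ONE-Glo luminescence was the read-out, with CellTiter-Fluor fluorescence as the cytotoxicity counter-screen.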

[2] = test system: thyroid hormone receptor (rat, GH3 cells); experiment: qHTS assay to identify small molecule agonists of the thyroid receptor (TR) signaling pathway (AID 743066; calls by dose curve)
[3] = biological target: Estrogen receptor (Homo sapiens) (UniProt P03372); experiment: qHTS assay to identify small molecule antagonists of the estrogen receptor alpha (ER-alpha) signaling pathway (AID 743069; active means well fitted curve in the direction sought with a large enough effect in the signal ratio in the repeat runs, not every such curve was filed as active; the % refers to the signal ratio)
In short: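 HEK293 ER-alpha-UAS-bla GripTite cells, held overnight in 2% charcoal-stripped FBS, 5,000 cells/well, preincubated 4 h, then compound plus 17beta-estradiol for 18 h at 37C. Beta-lactamase read by LiveBLAzer B/G FRET substrate, 2 h at room temperature.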

[4] = qHTS assay to identify small molecule antagonists of the estrogen receptor alpha (ER-alpha) signaling pathway - cell viability counter screen (AID 743074; calls by dose curve;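 further: HEK293 cells carrying ER-alpha-UAS-bla reporter stimulated with 17beta-estradiol; nearly all actives have a fitted effect of over 45% in size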)
[5] = biological target: Estrogen receptor (Homo sapiens) (UniProt P03372); experiment: qHTS assay to identify small molecule agonists of the estrogen receptor alpha (ER-alpha) signaling pathway (AID 743075; calls by dose curve)
[6] = biological target: Estrogen receptor (Homo sapiens) (UniProt P03372); experiment: qHTS assay to identify small molecule agonists of the estrogen receptor alpha (ER-alpha) signaling pathway using the BG1 cell line (AID 743079); conditions: BG1Luc4E2 cells, ERE-luciferase agonist, 22 h; further: nearly all actives have a fitted effect of over 20% in size; further: potency means the concentration at half of the fitted maximal effect
[7] = qHTS assay to identify small molecule antagonists of the estrogen receptor alpha (ER-alpha) signaling pathway using the BG1 cell line (AID 743080; calls by dose curve;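 further: BG1 cells stimulated with 17beta-estradiol alongside compound; nearly all actives have a fitted effect of over 25% in size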)
In short: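 Quantitative HTS on the Tox21 10K library: BG1 cells with endogenous ER-alpha and ERE-luciferase reporter, 17beta-estradiol stimulation, 21.5 h compound exposure, luminescence endpoint with parallel fluorescence cytotoxicity counter-read.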

[8] = qHTS assay to identify small molecule antagonists of the estrogen receptor alpha (ER-alpha) signaling pathway using the BG1 cell line - cell viability counter screen (AID 743081);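 further: compound given together with 17beta-estradiol as the ER stimulus; nearly all actives have a fitted effect of over 45% in size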
[9] = biological target: Aromatase (Homo sapiens) (UniProt P11511); experiment: qHTS assay to identify aromatase inhibitors (AID 743083); further: nearly all actives have a fitted effect of over 55% in size
[10] = qHTS assay to identify aromatase inhibitors - cell viability counter screen (AID 743084);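 further: cells stimulated with testosterone during compound exposure; nearly all actives have a fitted effect of over 55% in size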
On the % scale 0 is the no-effect control and ±100 the full control effect.

Sequence of Estrogen receptor (Homo sapiens) (P03372 whole entry, looked up): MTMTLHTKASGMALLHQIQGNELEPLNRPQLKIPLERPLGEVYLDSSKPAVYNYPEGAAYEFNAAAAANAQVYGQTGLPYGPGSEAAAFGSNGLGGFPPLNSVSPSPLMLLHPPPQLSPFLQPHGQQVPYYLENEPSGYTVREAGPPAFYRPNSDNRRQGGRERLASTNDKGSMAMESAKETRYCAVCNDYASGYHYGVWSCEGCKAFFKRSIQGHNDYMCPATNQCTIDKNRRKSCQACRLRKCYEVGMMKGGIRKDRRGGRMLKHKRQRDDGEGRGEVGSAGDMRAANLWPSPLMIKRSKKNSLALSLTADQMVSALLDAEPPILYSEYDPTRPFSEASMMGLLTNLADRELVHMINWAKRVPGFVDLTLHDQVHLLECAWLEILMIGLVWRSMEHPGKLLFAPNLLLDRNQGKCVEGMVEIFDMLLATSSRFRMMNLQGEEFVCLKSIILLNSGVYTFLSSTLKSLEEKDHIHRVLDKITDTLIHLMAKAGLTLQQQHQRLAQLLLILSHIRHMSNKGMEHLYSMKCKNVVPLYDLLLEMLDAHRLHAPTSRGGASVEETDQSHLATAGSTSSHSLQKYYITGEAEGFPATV
Sequence of Aromatase (Homo sapiens) (P11511 whole entry, looked up): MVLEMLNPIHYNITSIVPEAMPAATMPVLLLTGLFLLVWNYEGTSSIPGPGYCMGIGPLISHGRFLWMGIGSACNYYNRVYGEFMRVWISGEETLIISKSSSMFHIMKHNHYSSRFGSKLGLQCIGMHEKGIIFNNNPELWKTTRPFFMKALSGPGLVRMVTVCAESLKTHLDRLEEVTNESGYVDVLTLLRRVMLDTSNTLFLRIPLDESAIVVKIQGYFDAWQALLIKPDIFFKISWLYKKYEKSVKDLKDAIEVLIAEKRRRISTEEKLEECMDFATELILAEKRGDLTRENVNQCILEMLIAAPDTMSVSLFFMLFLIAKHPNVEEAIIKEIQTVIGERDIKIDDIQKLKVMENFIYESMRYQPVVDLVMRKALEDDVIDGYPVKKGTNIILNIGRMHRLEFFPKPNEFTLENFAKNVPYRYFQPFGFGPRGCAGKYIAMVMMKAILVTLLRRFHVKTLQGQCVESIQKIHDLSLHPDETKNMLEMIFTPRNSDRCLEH

ClC(Cl)(Cl)Cl
inactive: Potency [1] | Potency [2] | Potency [3] | Potency [4] | Potency [5] | activation ([6]; at 70.3 µM (top of the series)) 2.38% and 2.1% | Potency [7] | Potency [8] | Potency [9] | Potency [10]

BrCC1CO1 (stereo not given)
inactive: Potency [1] | Potency [2] | Potency [3] | Potency [4] | Potency [5] | activation ([6]; at 95 µM (top of the series)) 8.58% | Potency [7] | Potency [8] | Potency [9] | Potency [10]

CN(C)CCN(C)C
inactive: Potency [1] | Potency [2] | Potency [3] | Potency [4] | Potency [5] | activation ([6]; at 70.3 µM (top of the series)) 18.6% | Potency [7] | Potency [8] | Potency [9] | Potency [10]

C=C(C)[C@H]1CN[C@H](C(=O)O)[C@H]1CC(=O)O
inactive: Potency [1] | Potency [2] | Potency [3] | Potency [4] | Potency [5] | activation ([6]; at 70.3 µM (top of the series)) 2.22% | Potency [7] | Potency [8] | Potency [9] | Potency [10]

CS(=O)(=O)Cl
inactive: Potency [1] | Potency [2] | Potency [3] | Potency [4] | Potency [5] | activation ([6]; at 95 µM (top of the series)) 7.45% | Potency [7] | Potency [8] | Potency [9] | Potency [10]

CCCN1CCC[C@@H]2Cc3[nH]ncc3C[C@H]21
inactive: Potency [1] | Potency [2] | Potency [3] | Potency [4] | Potency [5] | activation ([6]; at 70.3 µM (top of the series)) -4.44% | Potency [7] | Potency [8] | Potency [9] | Potency [10]

CCN(CCO)CCO
inactive: Potency [1] | Potency [2] | Potency [3] | Potency [4] | Potency [5] | activation ([6]; at 70.3 µM (top of the series)) -3.36% | Potency [7] | Potency [8] | Potency [9] | Potency [10]

C=C(Cl)CCl
inactive: Potency [1] | Potency [2] | Potency [3] | Potency [4] | Potency [5] | activation ([6]; at 70.3 µM (top of the series)) 0.667% | Potency [7] | Potency [8] | Potency [9] | Potency [10]

CCCCCCCC(=O)Cl
inactive: Potency [1] | Potency [2] | Potency [3] | Potency [4] | Potency [5] | activation ([6]; at 95 µM (top of the series)) -1.47% | Potency [7] | Potency [8] | Potency [9] | Potency [10]

Cc1cccc2sc3nncn3c12
inactive: Potency [1] | Potency [2] | Potency [3] | Potency [4] | Potency [5] | activation ([6]; at 70.3 µM (top of the series)) 13.8% | Potency [7] | Potency [8] | Potency [9] | Potency [10]

O=C(Cl)C(Cl)(Cl)Cl
inactive: Potency [1] | Potency [2] | Potency [3] | Potency [4] | Potency [5] | activation ([6]; at 95 µM (top of the series)) 9.01% | Potency [7] | Potency [8] | Potency [9] | Potency [10]

O=C(Cl)c1ccccc1
inactive: Potency [1] | Potency [2] | Potency [3] | Potency [4] | Potency [5] | activation ([6]; at 95 µM (top of the series)) 1.6% | Potency [7] | Potency [8] | Potency [9] | Potency [10]

CCN(CC)C1CCCCC1
inactive: Potency [1] | Potency [2] | Potency [3] | Potency [4] | Potency [5] | activation ([6]; at 70.3 µM (top of the series)) 6.19% | Potency [7] | Potency [8] | Potency [9] | Potency [10]

O=P(O)(O)c1ccccc1
inactive: Potency [1] | Potency [2] | Potency [3] | Potency [4] | Potency [5] | activation ([6]; at 70.3 µM (top of the series)) 0.284% | Potency [7] | Potency [8] | Potency [9] | Potency [10]

CCCC[N+](=O)[O-]
inactive: Potency [1] | Potency [2] | Potency [3] | Potency [4] | Potency [5] | activation ([6]; at 70.3 µM (top of the series)) 8.37% | Potency [7] | Potency [8] | Potency [9] | Potency [10]

CNC(=O)Oc1ccccc1C(C)C
inactive: Potency [1] | Potency [2] | Potency [3] | Potency [4] | Potency [5] | activation ([6]; at 70.3 µM (top of the series)) -4.06% | Potency [7] | Potency [8] | Potency [9] | Potency [10]

ClCOCCl
inactive: Potency [1] | Potency [2] | Potency [3] | Potency [4] | Potency [5] | Potency [7] | Potency [8] | Potency [9] | Potency [10]
active: Potency [6] 61.4 µM

CNC(=O)NC(O)C(Cl)(Cl)Cl (stereo not given)
inactive: Potency [1] | Potency [2] | Potency [3] | Potency [4] | Potency [5] | activation ([6]; at 70.3 µM (top of the series)) 2.72% | Potency [7] | Potency [8] | Potency [9] | Potency [10]

O=P(O)(O)CN(CP(=O)(O)O)CP(=O)(O)O
inactive: Potency [1] | Potency [2] | Potency [3] | Potency [4] | Potency [5] | activation ([6]; at 32.5 µM (top of the series)) 11.2% | Potency [7] | Potency [8] | Potency [9] | Potency [10]

CCCN1CCC[C@@H]2Cc3nc(N)ncc3C[C@H]21
inactive: Potency [1] | Potency [2] | Potency [3] | Potency [4] | Potency [5] | activation ([6]; at 70.3 µM (top of the series)) -11.9% | Potency [7] | Potency [8] | Potency [9] | Potency [10]

CCNc1nc(NCC)nc(SC)n1
inactive: Potency [1] | Potency [2] | Potency [3] | Potency [4] | Potency [5] | activation ([6]; at 70.3 µM (top of the series)) -15.9% | Potency [7] | Potency [8] | Potency [9] | Potency [10]

CN=CNc1ccc(C)cc1C
inactive: Potency [1] | Potency [2] | Potency [3] | Potency [4] | Potency [5] | activation ([6]; at 70.3 µM (top of the series)) 15.7% | Potency [7] | Potency [8] | Potency [9] | Potency [10]
